# Measurements published in PubChem BioAssay (Tox21).
# Where “and” joins values, the source holds several entries; their conditions need not be identical. Equal values may be shown once. Inconclusive results are not listed. Entries that show only a call come without a potency. Where a structure was tested more than once in an assay, its records may differ in their call. Calls of active or inactive are those of the source. The call rests on the fitted dose curve; in most records, active means well fitted curve in the direction sought with a large enough effect in the repeat runs; inconclusive means weak or mixed curves; inactive means no such curve, though single readings can be large; an effect the other way counts as inactive or inconclusive.
# Assays:
# [1] = qHTS RealTime-Glo MT Cell Viability Assay in HEK293 cells - 16 hour (AID 1224872); further: nearly all actives have a fitted effect of over 50% in size; further: potency means the concentration at half of the fitted maximal effect; on activity change, negative = cytotoxicity: top concentration of the series differs between compounds
# Procedure, shortened: (§1)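 HEK293 cells seeded with NanoLuc/prosubstrate reagent, rested 5 h at 37 C, then dosed and kept at 37 C up to 40 h. Nonlytic real-time luminescence from viable cells read at 0, 8, 16, 24, 32 and 40 h.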
# [2] = qHTS RealTime-Glo MT Cell Viability Assay in HepG2 cells - 8 hour (AID 1224873); further: nearly all actives have a fitted effect of over 55% in size; further: potency means the concentration at half of the fitted maximal effect
# Procedure, shortened: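 HepG2 cells mixed with RealTime-Glo MT reagents (NanoLuc plus cell-permeant prosubstrate) were seeded at 600 cells/well, incubated 5 h at 37 C/5% CO2, then pinned with compounds in DMSO; nonlytic luminescence tracked viability during 40 h treatment.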
# [3] = qHTS RealTime-Glo MT Cell Viability Assay in HEK293 cells - 40 hour (AID 1224874); conditions: RealTime-Glo luminescence; max response: stronger effect = lower value; further: nearly all actives have a fitted effect of over 50% in size; further: potency means the concentration at half of the fitted maximal effect
# Procedure, shortened: (§2)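 Cells were seeded together with NanoLuc luciferase and a prosubstrate that viable cells reduce to a luciferase substrate. After a 5 h incubation at 37 C/5% CO2, compounds were added and luminescence was measured repeatedly during 40 h of treatment.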
# [4] = A CellTox Green Cytotoxicity Assay to monitor cytotoxicity in HEK293 cells - 24 hour (AID 1224875); further: series mostly up to about 77 µM; nearly all actives have a fitted effect of over 45% in size
# Procedure, shortened: (§3)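 Nonlytic real-time cytotoxicity: HEK293 + CellTox Green reagent plated, 5 h preincubation, pintool compound addition (23 nL in DMSO), 37 C for 40 h, fluorescence measured at successive time points.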
# [5] = A CellTox Green Cytotoxicity Assay to monitor cytotoxicity in HepG2 cells - 16 hour (AID 1224876); further: nearly all actives have a fitted effect of over 45% in size; further: potency means the concentration at half of the fitted maximal effect
# Procedure, shortened: (§4)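 Read-out is fluorescence of a cyanine dye excluded from live cells that stains DNA of dead HepG2 cells, with signal proportional to cytotoxicity. Plates were read at 0, 8, 16, 24, 32 and 40 h after compound addition.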
# [6] = qHTS RealTime-Glo MT Cell Viability Assay in HepG2 cells - 32 hour (AID 1224877); further: nearly all actives have a fitted effect of over 55% in size; further: potency means the concentration at half of the fitted maximal effect
# Procedure, shortened: (§5)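 HepG2 cells (600/well) were dispensed with RealTime-Glo reagents, incubated 5 h at 37 °C, then treated with compounds in DMSO for up to 40 h. Nonlytic NanoLuc luminescence reflecting viable cells was read at each stated time point.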
# [7] = A CellTox Green Cytotoxicity Assay to monitor cytotoxicity in HepG2 cells - 24 hour (AID 1224878); further: nearly all actives have a fitted effect of over 45% in size; further: potency means the concentration at half of the fitted maximal effect
# Procedure, shortened: as §4
# [8] = A CellTox Green Cytotoxicity Assay to monitor cytotoxicity in HepG2 cells - 40 hour (AID 1224879); further: nearly all actives have a fitted effect of over 40% in size; further: potency means the concentration at half of the fitted maximal effect
# Procedure, shortened: as §4
# [9] = qHTS RealTime-Glo MT Cell Viability Assay in HEK293 cells - 0 hour (AID 1224880); further: top concentration of the series differs between compounds; nearly all actives have a fitted effect of over 45% in size
# Procedure, shortened: as §2
# [10] = A CellTox Green Cytotoxicity Assay to monitor cytotoxicity in HepG2 cells - 0 hour (AID 1224882); further: nearly all actives have a fitted effect of over 35% in size
# Procedure, shortened: as §4
# [11] = A CellTox Green Cytotoxicity Assay to monitor cytotoxicity in HepG2 cells - 32 hour (AID 1224883); further: nearly all actives have a fitted effect of over 50% in size; further: potency means the concentration at half of the fitted maximal effect
# Procedure, shortened: as §4
# [12] = A CellTox Green Cytotoxicity Assay to monitor cytotoxicity in HEK293 cells - 8 hour (AID 1224884); further: nearly all actives have a fitted effect of over 35% in size
# Procedure, shortened: as §3
# [13] = qHTS RealTime-Glo MT Cell Viability Assay in HepG2 cells - 16 hour (AID 1224885); further: nearly all actives have a fitted effect of over 50% in size; further: potency means the concentration at half of the fitted maximal effect
# Procedure, shortened: as §5
# [14] = qHTS RealTime-Glo MT Cell Viability Assay in HEK293 cells - 24 hour (AID 1224886); further: nearly all actives have a fitted effect of over 50% in size; further: potency means the concentration at half of the fitted maximal effect; on activity change, negative = cytotoxicity: top concentration of the series differs between compounds
# Procedure, shortened: as §1
# [15] = qHTS RealTime-Glo MT Cell Viability Assay in HEK293 cells - 8 hour (AID 1224887); further: nearly all actives have a fitted effect of over 50% in size; further: potency means the concentration at half of the fitted maximal effect; on activity change, negative = cytotoxicity: top concentration of the series differs between compounds
# Procedure, shortened: as §2
# [16] = A CellTox Green Cytotoxicity Assay to monitor cytotoxicity in HEK293 cells - 16 hour (AID 1224888); further: nearly all actives have a fitted effect of over 35% in size
# Procedure, shortened: as §3
# [17] = qHTS RealTime-Glo MT Cell Viability Assay in HepG2 cells - 0 hour (AID 1224889); further: nearly all actives have a fitted effect of over 50% in size
# Procedure, shortened: as §5
# [18] = A CellTox Green Cytotoxicity Assay to monitor cytotoxicity in HepG2 cells - 8 hour (AID 1224890); further: nearly all actives have a fitted effect of over 45% in size
# Procedure, shortened: as §4
# [19] = A CellTox Green Cytotoxicity Assay to monitor cytotoxicity in HEK293 cells - 32 hour (AID 1224881); further: nearly all actives have a fitted effect of over 40% in size
# Procedure, shortened: as §3
# [20] = qHTS assay to identify small molecule antagonists of the estrogen receptor alpha (ER-alpha) signaling pathway using the BG1 cell line in the presence of 0.1 nM 17-beta-estradiol - cell viability counter screen (AID 1259241); further: nearly all actives have a fitted effect of over 40% in size; further: potency means the concentration at half of the fitted maximal effect
# Procedure, shortened: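 Cells were plated and left 24 hr, compounds in DMSO were pinned in, 17beta-estradiol was added to 0.1 nM final, and after 22 hr CellTiter-Fluor reagent was added for 30 min before fluorescence was read.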
smiles,measurement,setting,value
COC(C)=O,Potency,[1],inactive
same,Potency,[2],inactive
same,max response,[3],-13.9% (inactive)
same,Potency,[4],inactive
same,Potency,[5],inactive
same,Potency,[6],inactive
same,Potency,[7],inactive
same,Potency,[8],inactive
same,Potency,[9],inactive
same,Potency,[10],inactive
same,Potency,[11],inactive
same,Potency,[12],inactive
same,Potency,[13],inactive
same,Potency,[14],inactive
same,Potency,[15],inactive
same,Potency,[16],inactive
same,Potency,[17],inactive
same,Potency,[18],inactive
Cc1c(C)c([N+](=O)[O-])c(C(C)(C)C)c([N+](=O)[O-])c1C,Potency,[1],inactive
same,Potency,[2],inactive
same,max response,[3],-0.27% (inactive)
same,Potency,[4],inactive
same,Potency,[5],inactive
same,Potency,[6],inactive
same,Potency,[7],inactive
same,Potency,[8],inactive
same,Potency,[9],inactive
same,Potency,[19],inactive
same,Potency,[10],inactive
same,Potency,[11],inactive
same,Potency,[12],inactive
same,Potency,[13],inactive
same,Potency,[14],inactive
same,Potency,[15],inactive
same,Potency,[16],inactive
same,Potency,[17],inactive
same,Potency,[18],inactive
same,Potency,[20],inactive
Cc1cccc(C)c1NC(=O)c1ccc(N)cc1,Potency,[1],inactive
same,Potency,[2],inactive
same,max response,[3],-2.12% (inactive)
same,Potency,[4],inactive
same,Potency,[5],inactive
same,Potency,[6],inactive
same,Potency,[7],inactive
same,Potency,[8],inactive
same,Potency,[9],inactive
same,Potency,[19],inactive
same,Potency,[10],inactive
same,Potency,[11],inactive
same,Potency,[12],inactive
same,Potency,[13],inactive
same,Potency,[14],inactive
same,Potency,[15],inactive
same,Potency,[16],inactive
same,Potency,[17],inactive
same,Potency,[18],inactive
same,Potency,[20],inactive
CN(C)c1ccc(C(=C2C=CC(=[N+](C)C)C=C2)c2ccc(N(C)C)cc2)cc1,Potency,[1],6.88 µM (active) and 19.5 µM (active) and 7.56 µM (active)
same,Potency,[2],19.4 µM (active) and 24.5 µM (active)
same,Potency,[3],1.73 µM (active) and 4.9 µM (active) and 1.69 µM (active)
same,Potency,[4],inactive
same,Potency,[5],10.9 µM (active) and inactive
same,Potency,[6],30.7 µM (active) and 24.5 µM (active) and 21.3 µM (active)
same,Potency,[7],10.9 µM (active) and 12.3 µM (active) and 19 µM (active)
same,Potency,[8],10.9 µM (active) and 12.3 µM (active) and 21.3 µM (active)
same,Potency,[9],inactive
same,Potency,[19],inactive
same,Potency,[10],inactive
same,Potency,[11],10.9 µM (active) and 11 µM (active) and 19 µM (active)
same,Potency,[12],inactive
same,Potency,[13],21.8 µM (active) and 24.5 µM (active)
same,Potency,[14],5.47 µM (active) and 7.76 µM (active) and 3.01 µM (active)
same,Potency,[15],21.8 µM (active) and 43.6 µM (active)
same,Potency,[17],inactive
same,Potency,[18],inactive
same,Potency,[20],8.59 µM (active) and 6.86 µM (active) and 5.31 µM (active)
FC(F)(F)c1cccc(Cl)c1,Potency,[1],inactive
same,Potency,[2],inactive
same,max response,[3],-5.72% (inactive)
same,Potency,[4],inactive
same,Potency,[5],inactive
same,Potency,[6],inactive
same,Potency,[7],inactive
same,Potency,[8],inactive
same,Potency,[9],inactive
same,Potency,[19],inactive
same,Potency,[10],inactive
same,Potency,[11],inactive
same,Potency,[12],inactive
same,Potency,[13],inactive
same,Potency,[14],inactive
same,Potency,[15],inactive
same,Potency,[16],inactive
same,Potency,[17],inactive
same,Potency,[18],inactive
same,Potency,[20],inactive
Oc1ccccc1O,Potency,[1],55.6 µM (active) and 49 µM (active)
same,Potency,[2],inactive
same,Potency,[3],35.1 µM (active) and 24.5 µM (active)
same,Potency,[4],inactive
same,Potency,[5],inactive
same,Potency,[6],inactive
same,Potency,[7],inactive
same,Potency,[8],inactive
same,Potency,[9],inactive
same,Potency,[10],inactive
same,Potency,[11],inactive
same,Potency,[12],inactive
same,Potency,[13],inactive
same,Potency,[14],49.6 µM (active) and 24.5 µM (active)
same,Potency,[15],inactive
same,Potency,[16],inactive
same,Potency,[17],inactive
same,Potency,[18],inactive
O=C(O)O,"activity change, negative = cytotoxicity",[1],1.92% [at 6.97 µM] (inactive)
same,"viability change, negative = cytotoxic",[2],-4.4% [at 6.97 µM] (inactive)
same,max response,[3],-2.54% (inactive)
same,activity change,[4],"5.15% [at 6.97 µM, stronger effect = higher value] (inactive)"
same,cytotoxicity increase,[5],-0.218% [at 6.97 µM] (inactive)
same,"activity change, negative = cytotoxic",[6],7.61% [at 6.97 µM] (inactive)
same,cytotoxicity,[7],-2.66% [at 6.97 µM] (inactive)
same,cytotoxicity increase,[8],-9.85% [at 6.97 µM] (inactive)
same,"activity change, negative = cytotoxicity",[9],3.17% [at 6.97 µM] (inactive)
same,cytotoxicity increase,[19],-1.24% [at 6.97 µM] (inactive)
same,cytotoxicity,[10],0.722% [at 6.97 µM] (inactive)
same,cytotoxicity increase,[11],-9.49% [at 6.97 µM] (inactive)
same,cytotoxicity increase,[12],-0.487% [at 6.97 µM] (inactive)
same,"activity change, negative = cytotoxic",[13],-0.68% [at 6.97 µM] (inactive)
same,"activity change, negative = cytotoxicity",[15],1.73% [at 6.97 µM] (inactive)
same,activity change,[16],"1.05% [at 6.97 µM, stronger effect = higher value] (inactive)"
same,"activity change, negative = cytotoxicity",[17],-3.52% [at 6.97 µM] (inactive)
same,cytotoxicity increase,[18],4.8% [at 6.97 µM] (inactive)
CCN(CCN)c1cccc(C)c1,Potency,[1],inactive
same,Potency,[2],inactive
same,max response,[3],-16.9% (inactive) and 1.24% (inactive)
same,Potency,[4],inactive
same,Potency,[5],inactive
same,Potency,[6],inactive
same,Potency,[7],inactive
same,Potency,[8],inactive
same,Potency,[9],inactive
same,Potency,[19],inactive
same,Potency,[10],inactive
same,Potency,[11],inactive
same,Potency,[12],inactive
same,Potency,[13],inactive
same,Potency,[14],inactive
same,Potency,[15],inactive
same,Potency,[16],inactive
same,Potency,[17],inactive
same,Potency,[18],inactive
same,Potency,[20],inactive
CCC(C)[O-].CCC(C)[O-].CCOC(=O)/C=C(/C)[O-].[Al+3],Potency,[1],inactive
same,Potency,[2],inactive
same,max response,[3],0.788% (inactive)
same,Potency,[4],inactive
same,Potency,[5],inactive
same,Potency,[6],inactive
same,Potency,[7],inactive
same,Potency,[8],inactive
same,Potency,[9],inactive
same,Potency,[19],inactive
same,Potency,[10],inactive
same,Potency,[11],inactive
same,Potency,[12],inactive
same,Potency,[13],inactive
same,Potency,[14],inactive
same,Potency,[15],inactive
same,Potency,[16],inactive
same,Potency,[18],inactive
same,Potency,[20],inactive
O=C(O)c1cc(-c2ccc(F)cc2F)ccc1O,Potency,[1],inactive
same,Potency,[2],inactive
same,max response,[3],-1.84% (inactive)
same,Potency,[4],inactive
same,Potency,[5],inactive
same,Potency,[6],inactive
same,Potency,[7],inactive
same,Potency,[8],inactive
same,Potency,[9],inactive
same,Potency,[19],inactive
same,Potency,[10],inactive
same,Potency,[11],inactive
same,Potency,[12],inactive
same,Potency,[13],inactive
same,Potency,[14],inactive
same,Potency,[15],inactive
same,Potency,[16],inactive
same,Potency,[17],inactive
same,Potency,[18],inactive
Cc1cccc2cccnc12,Potency,[1],inactive
same,Potency,[2],inactive
same,max response,[3],0.538% (inactive)
same,Potency,[4],inactive
same,Potency,[5],inactive
same,Potency,[6],inactive
same,Potency,[7],inactive
same,Potency,[8],inactive
same,Potency,[9],inactive
same,Potency,[19],inactive
same,Potency,[10],inactive
same,Potency,[11],inactive
same,Potency,[12],inactive
same,Potency,[13],inactive
same,Potency,[14],inactive
same,Potency,[15],inactive
same,Potency,[16],inactive
same,Potency,[17],inactive
same,Potency,[18],inactive
